# About 2,000 (36%) of roughly 5,500 compounds were called active. Another 18% or so got no clear call; they are omitted. Some of the results follow. Values without a mark were called inactive. No stated cut-off is given here; in the data, active means normalized growth mostly below about 0.91 (no sharp cut-off); inconclusive means no clear call, values can overlap the other calls; inactive means mostly above about 0.92.
# Test: chemical genetic growth profiling, strain panel (AID 1159580);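 further: tested at 20 µM; growth read once vehicle control cultures reached saturation at 30 °C; 1 = growth at the plate median or of vehicle wells; lower values mean less growth of the strain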
# Settings: growth OD
smiles,measurement,setting,value
CCCc1nn(C)c2c(=O)[nH]c(-c3cc(S(=O)(=O)N4CCN(C)CC4)ccc3OCC)nc12,normalized growth,"S. cerevisiae deletion strains, locus YJR075W, strain HOC1, active compounds read low",1.02
same,normalized growth,"S. cerevisiae deletion strains, locus YKL009W, strain mrt4, active compounds read low",1.01
same,normalized growth,"S. cerevisiae deletion strains, locus YKL068W, active compounds read low",0.995
same,normalized growth,"S. cerevisiae deletion strains, locus YKL085W, strain MDH1 (second series), active compounds read low",0.996
same,normalized growth,"S. cerevisiae deletion strains, locus YKL085W, strain MDH1, active compounds read low",0.996
same,normalized growth,"S. cerevisiae deletion strains, locus YKL160W, strain elf1, active compounds read low",0.999
same,normalized growth,"S. cerevisiae deletion strains, locus YKL190W, strain CNB1, active compounds read low",1.02
same,normalized growth,"S. cerevisiae deletion strains, locus YKR001C, strain vps1, active compounds read low",0.64 (active)
same,normalized growth,"S. cerevisiae deletion strains, locus YKR026C, strain gcn3, active compounds read low",1
same,normalized growth,"S. cerevisiae deletion strains, locus YKR091W, strain srl3, active compounds read low",0.987
same,normalized growth,"S. cerevisiae deletion strains, locus YLL001W, strain dnm1, active compounds read low",0.992
same,normalized growth,"S. cerevisiae deletion strains, locus YLL026W, active compounds read low",0.985
same,normalized growth,"S. cerevisiae deletion strains, locus YLL041C, strain sdh2, active compounds read low",0.992
same,normalized growth,"S. cerevisiae deletion strains, locus YLR027C, strain aat2, active compounds read low",0.992
same,normalized growth,"S. cerevisiae deletion strains, locus YLR039C, strain RIC1, active compounds read low",1.02
same,normalized growth,"S. cerevisiae deletion strains, locus YLR058C, strain SHM2, active compounds read low",1.02
same,normalized growth,"S. cerevisiae deletion strains, locus YLR102C, strain apc9, active compounds read low",0.988
same,normalized growth,"S. cerevisiae deletion strains, locus YLR113W, strain HOG1, active compounds read low",1.03
same,normalized growth,"S. cerevisiae deletion strains, locus YLR221C, strain rsa3, active compounds read low",0.988
same,normalized growth,"S. cerevisiae deletion strains, locus YLR258W, strain gsy2, active compounds read low",0.984
same,normalized growth,"S. cerevisiae deletion strains, locus YLR262C, strain YPT6 (second series), active compounds read low",0.986
same,normalized growth,"S. cerevisiae deletion strains, locus YLR262C, strain YPT6, active compounds read low",1.05
same,normalized growth,"S. cerevisiae deletion strains, locus YLR268W, strain sec22, active compounds read low",0.993
same,normalized growth,"S. cerevisiae deletion strains, locus YLR320W, strain mms22, active compounds read low",0.986
same,normalized growth,"S. cerevisiae deletion strains, locus YLR330W, strain CHS5, active compounds read low",1.02
same,normalized growth,"S. cerevisiae deletion strains, locus YLR342W, strain FKS1 (second series), active compounds read low",1.03
same,normalized growth,"S. cerevisiae deletion strains, locus YLR342W, strain FKS1, active compounds read low",0.99
same,normalized growth,"S. cerevisiae deletion strains, locus YLR357W, strain rsc2, active compounds read low",0.983
same,normalized growth,"S. cerevisiae deletion strains, locus YLR370C, strain arc18, active compounds read low",0.988
same,normalized growth,"S. cerevisiae deletion strains, locus YLR371W, strain rom2, active compounds read low",0.978
same,normalized growth,"S. cerevisiae deletion strains, locus YLR384C, strain iki3, active compounds read low",0.981
same,normalized growth,"S. cerevisiae deletion strains, locus YLR418C, strain cdc73, active compounds read low",0.987
same,normalized growth,"S. cerevisiae deletion strains, locus YML016C, strain PPZ1, active compounds read low",1.02
same,normalized growth,"S. cerevisiae deletion strains, locus YML032C, strain rad52, active compounds read low",1
same,normalized growth,"S. cerevisiae deletion strains, locus YML120C, strain ndi1, active compounds read low",0.995
same,normalized growth,"S. cerevisiae deletion strains, locus YML124C, strain tub3, active compounds read low",0.99
same,normalized growth,"S. cerevisiae deletion strains, locus YMR058W, strain fet3, active compounds read low",0.999
same,normalized growth,"S. cerevisiae deletion strains, locus YMR078C, strain ctf18, active compounds read low",1.01
same,normalized growth,"S. cerevisiae deletion strains, locus YMR125W, strain sto1, active compounds read low",0.981
same,normalized growth,"S. cerevisiae deletion strains, locus YMR129W, active compounds read low",0.974
same,normalized growth,"S. cerevisiae deletion strains, locus YMR205C, strain PFK2, active compounds read low",0.981
same,normalized growth,"S. cerevisiae deletion strains, locus YMR223W, strain ubp8, active compounds read low",1
same,normalized growth,"S. cerevisiae deletion strains, locus YMR231W, strain pep5, active compounds read low",0.988
same,normalized growth,"S. cerevisiae deletion strains, locus YMR263W, strain SAP30, active compounds read low",1.03
same,normalized growth,"S. cerevisiae deletion strains, locus YMR307W, strain GAS1, active compounds read low",1.1
same,normalized growth,"S. cerevisiae deletion strains, locus YNL067W, strain RPL9B, active compounds read low",1.03
same,normalized growth,"S. cerevisiae deletion strains, locus YNL071W, strain lat1, active compounds read low",0.991
same,normalized growth,"S. cerevisiae deletion strains, locus YNL128W, strain TEP1, active compounds read low",1.02
same,normalized growth,"S. cerevisiae deletion strains, locus YNL153C, strain GIM3, active compounds read low",1.02
same,normalized growth,"S. cerevisiae deletion strains, locus YNL183C, strain NPR1, active compounds read low",0.978
same,normalized growth,"S. cerevisiae deletion strains, locus YNL209W, strain ssb2, active compounds read low",0.99
same,normalized growth,"S. cerevisiae deletion strains, locus YNL233W, strain BNI4, active compounds read low",1.02
same,normalized growth,"S. cerevisiae deletion strains, locus YNL248C, strain rpa49, active compounds read low",0.981
same,normalized growth,"S. cerevisiae deletion strains, locus YNL250W, strain rad50, active compounds read low",0.995
same,normalized growth,"S. cerevisiae deletion strains, locus YNL271C, strain bni1, active compounds read low",0.99
same,normalized growth,"S. cerevisiae deletion strains, locus YNL298W, strain CLA4, active compounds read low",0.984
same,normalized growth,"S. cerevisiae deletion strains, locus YNL307C, strain MCK1, active compounds read low",0.995
same,normalized growth,"S. cerevisiae deletion strains, locus YNL322C, strain KRE1 (second series), active compounds read low",0.982
same,normalized growth,"S. cerevisiae deletion strains, locus YNL322C, strain KRE1, active compounds read low",1.01
same,normalized growth,"S. cerevisiae deletion strains, locus YNR049C, strain mso1, active compounds read low",0.992
same,normalized growth,"S. cerevisiae deletion strains, locus YNR052C, strain pop2, active compounds read low",1
same,normalized growth,"S. cerevisiae deletion strains, locus YOL006C, strain TOP1, active compounds read low",1.1
same,normalized growth,"S. cerevisiae deletion strains, locus YOL012C, strain htz1",0.868
same,normalized growth,"S. cerevisiae deletion strains, locus YOL147C, strain pex11, active compounds read low",0.985
same,normalized growth,"S. cerevisiae deletion strains, locus YOR001W, strain rrp6, active compounds read low",0.999
same,normalized growth,"S. cerevisiae deletion strains, locus YOR061W, strain CKA2, active compounds read low",1.02
same,normalized growth,"S. cerevisiae deletion strains, locus YOR069W, strain VPS5, active compounds read low",1.02
same,normalized growth,"S. cerevisiae deletion strains, locus YOR070C, strain gyp1, active compounds read low",0.984
same,normalized growth,"S. cerevisiae deletion strains, locus YOR080W, strain dia2, active compounds read low",0.996
same,normalized growth,"S. cerevisiae deletion strains, locus YOR083W, strain WHI5, active compounds read low",0.987
same,normalized growth,"S. cerevisiae deletion strains, locus YOR106W, strain vam3, active compounds read low",0.987
same,normalized growth,"S. cerevisiae deletion strains, locus YOR136W, strain idh2, active compounds read low",0.991
same,normalized growth,"S. cerevisiae deletion strains, locus YOR144C, strain elg1, active compounds read low",0.986
same,normalized growth,"S. cerevisiae deletion strains, locus YOR184W, strain ser1, active compounds read low",0.988
same,normalized growth,"S. cerevisiae deletion strains, locus YOR231W, strain MKK1, active compounds read low",1.03
same,normalized growth,"S. cerevisiae deletion strains, locus YOR265W, strain rbl2, active compounds read low",1
same,normalized growth,"S. cerevisiae deletion strains, locus YOR270C, strain vph1, active compounds read low",0.983
same,normalized growth,"S. cerevisiae deletion strains, locus YOR290C, strain snf2, active compounds read low",1
same,normalized growth,"S. cerevisiae deletion strains, locus YOR316C, strain cot1, active compounds read low",0.991
same,normalized growth,"S. cerevisiae deletion strains, locus YPL051W, strain arl3, active compounds read low",0.993
same,normalized growth,"S. cerevisiae deletion strains, locus YPL055C, strain LGE1, active compounds read low",1.05
same,normalized growth,"S. cerevisiae deletion strains, locus YPL078C, strain atp4, active compounds read low",0.994
same,normalized growth,"S. cerevisiae deletion strains, locus YPL106C, strain sse1, active compounds read low",0.977
same,normalized growth,"S. cerevisiae deletion strains, locus YPL240C, strain hsp82, active compounds read low",0.997
same,normalized growth,"S. cerevisiae deletion strains, locus YPL241C, strain CIN2, active compounds read low",1.02
same,normalized growth,"S. cerevisiae deletion strains, locus YPL256C, strain CLN2, active compounds read low",1.05
same,normalized growth,"S. cerevisiae deletion strains, locus YPR119W, strain clb2, active compounds read low",0.986
same,normalized growth,"S. cerevisiae deletion strains, locus YPR141C, strain kar3, active compounds read low",0.993
same,normalized growth,"S. cerevisiae deletion strains, locus YPR163C, strain tif3, active compounds read low",0.982
same,normalized growth,"S. cerevisiae deletion strains, locus YPR167C, strain met16, active compounds read low",0.988
same,normalized growth,"S. cerevisiae deletion strains, strain wtn01, active compounds read low",0.998
same,normalized growth,"S. cerevisiae strains, strain wild type, active compounds read low",1.01
